Reference: PubChem BioAssay

Test: probe aNog binding to arrayed compounds – biochemical, biotinylated probe, 635/667 nm fluorescence, primary screen (AID 1115);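 also: probe is biotinylated aNog protein used at 0.15 µg/mL for 1 h at 4 C; z-score combines 667 nm fluorescence of each spot with its signal to noise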
Conditions: small-molecule microarray, higher = more signal

SMILES	composite z-score
COC(=O)[C@H]1N=C(c2ccc(OCCCO)cc2)O[C@H]1c1ccccc1CN=[N+]=[N-]	1.64
C[N+](C)(C)CCCCNC(=O)[C@H]1C[C@H]2C(=O)NCC(=O)N2[C@H]1c1ccc(O)cc1	-0.0037
CN(C)CCCCCCNC(=O)[C@@H]1C[C@@H]2C(=O)NCC(=O)N2[C@@H]1c1ccc(O)cc1	-0.213
COc1ccc(C#Cc2ccc3c(c2)[C@]2(C(=O)N3)[C@H](c3ccc(OCCO)cc3)N3[C@H](c4ccccc4)[C@H](c4ccccc4)OC(=O)[C@H]3[C@@H]2C(=O)N2CCN(c3ncccn3)CC2)cc1	-0.474
[N-]=[N+]=NCc1ccccc1[C@H]1OC(c2ccc(OCCCO)cc2)=N[C@@]1(Cc1ccccc1)C(N)=O	0.654
C#CCOC(=O)N[C@H](C=CCCCC)c1ccccc1	1.52
COc1cccc(C[C@H]2C[C@@H](CO[Si](C(C)C)(C(C)C)C(C)C)N3C(=O)[C@]4(C(C)=O)O[C@]23[C@H]2C(=O)N(C)C(=O)[C@H]24)c1	-0.158
C=C(COC)/C(=C/C[C@@H](OC(=O)c1ccncc1)c1cccc(OCCO)c1)c1cc(C(=O)OC)ccc1OC	-0.483
C[N+](C)(C)CCCC[C@@H]1NC(=O)[C@@H]2C[C@H](C(=O)NCCCCCNC(=O)CS)[C@H](c3cccc(OCCO)c3)N2C1=O	0.0197
CCCCCCCCCCC(O)C1C=CC2C(=O)NC(=O)C2N1Nc1ccccn1 (stereo unspecified)	1.7
CCOC(=O)C[C@H]1[C@H](OC(=O)c2ccc(C(=O)c3ccccc3)cc2)[C@@H](NC(=O)C2CCCCC2)c2cc(OCCCO)ccc2N1C(=O)Cc1ccc(OC)cc1	-0.0597
COc1ccc([Si](C)(C)[C@@H]2[C@@H](CCO)O[C@]3(C(=O)N(Cc4ccc(N5C(=O)c6ccccc6Oc6ccccc65)cc4)c4ccccc43)[C@H]2C)cc1	-0.358
O=C1O[C@@H](c2ccccc2)[C@@H](c2ccccc2)N2[C@@H](c3ccc(O)cc3)[C@]3(C(=O)Nc4ccc(C#CC5(O)CCCCCC5)cc43)[C@@H](C(=O)N3CCN(c4ncccn4)CC3)[C@H]12	0.146
COCCCNC(=O)[C@@]1(C)c2ccccc2C(=O)N(c2ccc(C)cn2)[C@H]1c1ccc(CO)cc1	-0.911
COc1ccc([Si](C)(C)[C@H]2[C@H](CCO)O[C@@]3(C(=O)N(Cc4cccc(N5CCOC5=O)c4)c4ccccc43)[C@@H]2C)cc1	-0.118
O=C(N1CCOCC1)[C@@]1(CCS(=O)(=O)c2ccccc2)COC(c2ccc(OCCCO)cc2)=N1	-0.824
COCCOC(=O)N1C(=O)[C@@]2(c3cc(C#Cc4ccc(OC)cc4)ccc31)[C@H](C(N)=O)[C@H]1C(=O)O[C@H](c3ccccc3)[C@H](c3ccccc3)N1[C@@H]2c1ccc(OCCO)cc1	0.492
C=C[C@H](C)[C@H](OC(=O)Nc1ccc(SC)cc1)c1ccc(O)c2ccccc12	-0.383

SMILES	composite z-score
C=C(CCCC)/C(=C/C[C@H](OC(=O)c1ccncc1)c1ccc(CO)o1)c1cc(C(=O)OC)ccc1OC	0.95
CN1C(=O)C2C=CC(C(O)c3cccc4ccccc34)N(NC(=O)OC(C)(C)C)C2C1=O (stereo unspecified)	-0.125
COc1cc2c(cc1OC)CN(C(=O)[C@@H]1[C@H]3C(=O)O[C@H](c4ccccc4)[C@H](c4ccccc4)N3[C@H](c3ccc(OCCO)cc3)[C@@]13C(=O)Nc1ccc(C#CCCO)cc13)CC2	1.8
NCCCCCCNC(=O)[C@H]1C[C@H]2C(=O)N3CCC[C@H]3C(=O)N2[C@H]1c1ccc(O)cc1	-0.28
C[C@H]1NC(=O)C([C@@H](C)OCc2ccccc2)NC(=O)[C@@]23C(=O)N[C@@H](Cc4ccccc4)C2[C@H](C)[C@@]2(C)O[C@H]2C3/C=C/CC/C=C/CNC1=O (stereo partly specified)	-0.37
O=C1O[C@@H](c2ccccc2)[C@@H](c2ccccc2)N2[C@@H](c3ccc(O)cc3)[C@]3(C(=O)Nc4ccc(C#CC5=CCCCC5)cc43)[C@@H](C(=O)Nc3nc4ccccc4s3)[C@H]12	2.02
CC(C)(C)N1CC=CC23O[C@@H]4C=CCCOC(=O)C4[C@H]2C(=O)N(CCCO)[C@@H]3C1=O (stereo partly specified)	-0.118
CN(C)CCCCNC(=O)[C@H]1C[C@H]2C(=O)N[C@@H](CCCC[N+](C)(C)C)C(=O)N2[C@H]1c1cccc(OCCO)c1	0.0286
CCCCC(CC)C(O)C1C=CC2C(=O)NC(=O)C2N1Nc1ccccn1 (stereo unspecified)	1.19
C[N+](C)(C)CCCCCCNC(=O)[C@@H]1C[C@@H]2C(=O)NCC(=O)N2[C@@H]1c1cccc(OCCO)c1	-0.0317
CCCCC=C[C@@H](NC(=O)CCc1ccccc1)c1ccccc1	1.11
C[N+](C)(C)CCCCCCNC(=O)[C@H]1C[C@H]2C(=O)N3CCC[C@H]3C(=O)N2[C@H]1c1cccc(OCCO)c1	-0.381
COc1cccc(C)c1NC(=O)O[C@H]1[C@H](OC(=O)Nc2ccccc2)[C@H](OC(=O)Nc2ccccc2)[C@@H](OC)O[C@@H]1CO	-0.236
CC(C)NC(=O)[C@@]1(Cc2ccccc2I)c2ccccc2C(=O)N(Cc2ccccc2C(F)(F)F)[C@H]1c1ccc(CO)cc1	0.647
COCCCNC(=O)[C@@]1(Cc2ccccc2CN=[N+]=[N-])N=C(c2ccc(OCCCO)cc2)O[C@H]1c1ccccc1N=[N+]=[N-]	-0.675
C=C(C)[C@@H]1CC=C(C(O)C2C=CC3C(=O)N(C4CCCCC4)C(=O)C3N2Nc2ccc(OC)cc2)CC1 (stereo partly specified)	-0.368
C=CCC(OC(C)=O)[C@@H]1[C@@H](N(Cc2ccc(-c3ccccc3)cc2)C(=O)Cc2ccc(OC)cc2)c2cc(OCCCO)ccc2N1C(=O)c1ccc(-c2ccccc2)cc1 (stereo partly specified)	-0.174
CC(C)=CCCC(C)=CC(O)C1C=CC2C(=O)N(c3ccccc3)C(=O)C2N1Nc1ccc([N+](=O)[O-])cc1 (stereo unspecified)	1.71
